Laboratory results as given in the supplement of paper PMC10646978.
± gives the standard deviation.

Assays:
Details in all cases: modulator concentration 10 µM
[1] = tested on: RAW-Dual (murine macrophage reporter line); assay: NF-kB reporter (SEAP) activity fold change vs agonist alone; higher = enhanced NF-kB activity
Procedure, shortened: (§1)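 Compound reached 10 μM final in each well by pin transfer, onto RAW-Dual murine macrophage reporter cells seeded at 50 000 per well in 384-well plates. After 1 hour at 37 °C, the cells were stimulated overnight with a PRR agonist. SEAP in the supernatant was read with QUANTI-Blue at 620 nm absorbance for NF-κB, and Lucia luciferase was read with QUANTI-Luc luminescence for IRF. Each signal was turned into fold change against the mean agonist-only control on the same plate, and two replicate plates were averaged with propagated errors.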

[2] = tested on: RAW-Dual (murine macrophage reporter line); assay: IRF reporter (Lucia luciferase) activity fold change vs agonist alone; higher = enhanced IRF activity
Procedure, shortened: as §1

[3] = tested on: RAW-Dual (murine macrophage reporter line); assay: viability score (confluency relative to resting cells, overnight) (fraction); higher = more viable, active = viable (0.7 or more)
Procedure, shortened: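 RAW-Dual macrophages in 384-well plates were treated overnight with compound at 10 μM final. IncuCyte imaging recorded confluency, and IncuCyte software built two confluency masks across every imaged well. The viability score expresses confluency relative to resting cells and was judged against a cutoff, which a compound met only if both masks exceeded 70% of resting cells.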

[4] = agonist: CpG ODN 1826 0.5 ug/mL

| Compound | NF-kB reporter [1, 4] | NF-kB reporter ([1]; agonist: LPS 0.1 ug/mL) | NF-kB reporter ([1]; agonist: MPLA […]) | IRF reporter ([2]; agonist: 3'3'-cGAMP 10 ug/mL) | IRF reporter ([2]; agonist: LPS 0.1 ug/mL) | IRF reporter ([2]; agonist: MPLA […]) | viability score [3] |
| --- | --- | --- | --- | --- | --- | --- | --- |
| O=C(c1cc2ccccc2o1)N1CC(N2C(=O)CNC2=O)C1 | 1.17 ± 0.28 | 1.04 ± 0.081 | 1.06 ± 0.077 | 0.933 ± 0.038 | 1.12 ± 0.15 | 1.33 ± 0.13 | 0.989 (active) |
| COc1ccc(-c2cc(C(F)F)nn2-c2ccc(S(N)(=O)=O)cc2)cc1F | 0.989 ± 0.29 | 0.98 ± 0.05 | 0.993 ± 0.068 | 0.935 ± 0.052 | 1.3 ± 0.24 | 1.23 ± 0.18 | 0.998 (active) |
| O=C(O)c1cc(O)c2ccccc2n1 | 1.23 ± 0.3 | 1.13 ± 0.11 | 1 ± 0.064 | 1.01 ± 0.057 | 1.21 ± 0.14 | 1.38 ± 0.14 | 0.991 (active) |
| COc1ccc(-n2c(=O)c3c4c(sc3n3c(SC)nnc23)CCCC4)cc1 | 1.16 ± 0.13 | 1.06 ± 0.074 | 1.14 ± 0.044 | 0.971 ± 0.18 | 0.96 ± 0.04 | 0.921 ± 0.064 | 1 (active) |
| COc1cc(C=C2SC(=S)NC2=O)ccc1OCCC(C)C | 0.847 ± 0.074 | 0.969 ± 0.049 | 1.09 ± 0.11 | 1.03 ± 0.047 | 1.43 ± 0.12 | 1.61 ± 0.2 | 1 (active) |
| Brc1ccc2ncnc(NCc3cccnc3)c2c1 | 1.22 ± 0.069 | 1.31 ± 0.11 | 1.02 ± 0.04 | 0.329 ± 0.014 | 0.498 ± 0.047 | 0.641 ± 0.11 | 1 (active) |
| O=C1CCC(=O)N1CC(O)Cn1c2ccc(Cl)cc2c2cc(Cl)ccc21 (stereo not given) | 0.671 ± 0.035 | 0.816 ± 0.065 | 0.896 ± 0.05 | 0.839 ± 0.04 | 1.24 ± 0.25 | 1.19 ± 0.39 | 0.922 (active) |
| Cc1cc(C(O)CCNC(=O)Nc2ccc(Cl)c(Cl)c2)c(C)o1 (stereo not given) | 0.577 ± 0.033 | 0.87 ± 0.075 | 0.791 ± 0.072 | 0.835 ± 0.038 | 0.974 ± 0.22 | 0.863 ± 0.31 | 0.975 (active) |
| Cc1ccc(O)c(C2=NOC(O)(C(F)(F)F)C2)c1 (stereo not given) | 1.05 ± 0.065 | 0.955 ± 0.074 | 0.919 ± 0.054 | 0.975 ± 0.037 | 1.43 ± 0.24 | 1.04 ± 0.093 | 0.339 (inactive) |
| O=C1CCCc2nn(-c3ccccc3)nc21 | 1.02 ± 0.086 | 1.05 ± 0.14 | 1.09 ± 0.12 | 1 ± 0.049 | 1.17 ± 0.14 | 1.21 ± 0.19 | 1.03 (active) |
| Cc1ccc(Sc2c(C)nn(-c3ccccc3)c2OC(=O)C(C)(C)C)cc1 | 0.74 ± 0.07 | 0.87 ± 0.075 | 0.928 ± 0.12 | 0.557 ± 0.031 | 1.08 ± 0.1 | 1.03 ± 0.19 | 0.963 (active) |
| CC(C)c1ccc(NC(=O)C2CCCCC2C(=O)O)cc1 (stereo not given) | 1.19 ± 0.074 | 1.06 ± 0.07 | 0.994 ± 0.071 | 0.93 ± 0.031 | 1.51 ± 0.1 | 1.24 ± 0.12 | 0.996 (active) |
| CCC(=O)Nc1ccc(S(=O)(=O)N2CCCC(Cc3nc(C4CC4)no3)C2)c(C)c1 (stereo not given) | 0.885 ± 0.062 | 0.986 ± 0.1 | 1.01 ± 0.065 | 0.88 ± 0.048 | 1.21 ± 0.26 | 1.38 ± 0.51 | 0.961 (active) |
| CCc1ccc(Cc2ccc3c(c2)[C@]2(OC3)O[C@H](CO)[C@@H](O)[C@H](O)[C@H]2O)cc1.O | 1.04 ± 0.29 | 1.08 ± 0.054 | 1.07 ± 0.094 | 0.883 ± 0.033 | 1.04 ± 0.12 | 1.16 ± 0.26 | 0.987 (active) |
| CC1=C(C(=O)N2CCOCC2)C(c2cccs2)NC(=O)N1 (stereo not given) | 1.12 ± 0.18 | 0.973 ± 0.1 | 0.965 ± 0.076 | 0.933 ± 0.047 | 1.07 ± 0.11 | 1.17 ± 0.14 | 0.986 (active) |
| COc1cc2c(cc1OC)C1Cc3ccc(OC)c(OC)c3CN1CC2 (stereo not given) | 0.932 ± 0.24 | 0.87 ± 0.044 | 0.949 ± 0.067 | 0.871 ± 0.052 | 1.09 ± 0.14 | 1.15 ± 0.17 | 1 (active) |
| O=C(c1ccc(S(=O)(=O)N2CCCC2)cc1)N1CC(Nc2ccncn2)C1 | 0.978 ± 0.1 | 0.986 ± 0.086 | 0.921 ± 0.057 | 0.969 ± 0.071 | 1.23 ± 0.13 | 1.06 ± 0.095 | 1 (active) |
| Cl.Cl.Clc1ccc(Nc2nnc(Cc3ccncc3)c3ccccc23)cc1 | 1.04 ± 0.15 | 1 ± 0.24 | 1.14 ± 0.31 | 0.628 ± 0.021 | 1.12 ± 0.2 | 0.926 ± 0.14 | 0.979 (active) |
| N#CC1=C(NC(=S)NC(=O)c2ccccc2)c2ccccc2CC12CCCCC2 | 0.818 ± 0.096 | 0.577 ± 0.12 | 1.08 ± 0.085 | 1.76 ± 0.18 | 1.41 ± 0.098 | 1.73 ± 0.18 | 0.877 (active) |
| CC(C(=O)O)c1ccc(CC2CCCC2=O)cc1 (stereo not given) | 0.81 ± 0.11 | 1.03 ± 0.26 | 0.906 ± 0.066 | 0.916 ± 0.042 | 1.19 ± 0.18 | 1.25 ± 0.27 | 1 (active) |
| Cc1ccc(S(=O)(=O)n2cnc3ccccc32)cc1C | 0.594 ± 0.066 | 1.11 ± 0.065 | 1.07 ± 0.064 | 1.12 ± 0.042 | 1.37 ± 0.12 | 1.06 ± 0.07 | 0.988 (active) |
| O=S1(=O)Nc2c(ccc3cccnc23)-c2ccccc21 | 0.603 ± 0.086 | 1.38 ± 0.1 | 2.34 ± 0.22 | 15 ± 0.57 | 0.755 ± 0.23 | 0.29 ± 0.079 | 0.671 (inactive) |
| CC(C)N(C)CCOC(=O)C(C)(c1ccccc1)c1ccccc1 | 0.583 ± 0.047 | 1.03 ± 0.068 | 0.957 ± 0.11 | 0.902 ± 0.069 | 1.09 ± 0.12 | 0.965 ± 0.17 | 0.322 (inactive) |
| Cc1ccc(C(C)C)c(Oc2ccccc2NC(=O)c2cc(I)cc(I)c2O)c1 | 0.995 ± 0.066 | 0.985 ± 0.082 | 0.924 ± 0.071 | 0.915 ± 0.035 | 1.44 ± 0.092 | 1.27 ± 0.25 | 1 (active) |
| CCCCSc1nnc2c(n1)OC(c1cccc(O)c1)Nc1ccc(Br)cc1-2 (stereo not given) | 0.765 ± 0.063 | 0.954 ± 0.073 | 0.996 ± 0.14 | 0.644 ± 0.031 | 0.931 ± 0.065 | 0.866 ± 0.075 | 1.02 (active) |
